In ChEMBL document CHEMBL1961873, “Compounds: GSK PKIS; Assays: Nanosyn kinase panel” (2012) one finds inhibition data, which are given here for 9 compounds.

For assay [1], the target named is T1, Serine/threonine-protein kinase D2 (Homo sapiens) (UniProt Q9BZL6).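 Also: mean value of PRKD2 inhibition, from the GSK PKIS screening panel.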
T1 sequence (whole entry): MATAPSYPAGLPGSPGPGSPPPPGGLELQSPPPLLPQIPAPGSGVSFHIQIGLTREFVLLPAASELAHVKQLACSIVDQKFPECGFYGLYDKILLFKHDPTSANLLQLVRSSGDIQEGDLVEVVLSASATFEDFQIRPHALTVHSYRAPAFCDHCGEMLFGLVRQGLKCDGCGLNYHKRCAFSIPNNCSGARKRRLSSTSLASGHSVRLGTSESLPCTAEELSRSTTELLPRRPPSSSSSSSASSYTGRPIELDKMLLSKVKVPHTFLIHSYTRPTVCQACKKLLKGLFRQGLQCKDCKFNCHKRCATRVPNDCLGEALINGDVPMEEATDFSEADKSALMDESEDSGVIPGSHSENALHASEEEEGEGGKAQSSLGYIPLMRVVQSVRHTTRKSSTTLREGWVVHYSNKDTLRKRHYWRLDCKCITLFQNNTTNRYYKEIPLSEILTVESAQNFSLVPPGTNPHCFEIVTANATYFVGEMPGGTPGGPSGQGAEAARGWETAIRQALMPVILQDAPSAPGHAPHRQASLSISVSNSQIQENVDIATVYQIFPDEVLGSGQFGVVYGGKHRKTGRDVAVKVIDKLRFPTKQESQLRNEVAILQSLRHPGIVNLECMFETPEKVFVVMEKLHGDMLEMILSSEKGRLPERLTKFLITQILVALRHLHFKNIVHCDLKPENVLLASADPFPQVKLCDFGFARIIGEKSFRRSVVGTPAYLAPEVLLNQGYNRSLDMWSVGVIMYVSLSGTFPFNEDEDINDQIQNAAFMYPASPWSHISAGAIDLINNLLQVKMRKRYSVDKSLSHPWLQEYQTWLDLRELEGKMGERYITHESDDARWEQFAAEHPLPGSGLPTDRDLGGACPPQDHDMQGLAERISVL
Particulars: at 1 µM.

Assay [2] has as its target T2, Serine/threonine-protein kinase D3 (Homo sapiens) (UniProt O94806).
T2 sequence (whole entry): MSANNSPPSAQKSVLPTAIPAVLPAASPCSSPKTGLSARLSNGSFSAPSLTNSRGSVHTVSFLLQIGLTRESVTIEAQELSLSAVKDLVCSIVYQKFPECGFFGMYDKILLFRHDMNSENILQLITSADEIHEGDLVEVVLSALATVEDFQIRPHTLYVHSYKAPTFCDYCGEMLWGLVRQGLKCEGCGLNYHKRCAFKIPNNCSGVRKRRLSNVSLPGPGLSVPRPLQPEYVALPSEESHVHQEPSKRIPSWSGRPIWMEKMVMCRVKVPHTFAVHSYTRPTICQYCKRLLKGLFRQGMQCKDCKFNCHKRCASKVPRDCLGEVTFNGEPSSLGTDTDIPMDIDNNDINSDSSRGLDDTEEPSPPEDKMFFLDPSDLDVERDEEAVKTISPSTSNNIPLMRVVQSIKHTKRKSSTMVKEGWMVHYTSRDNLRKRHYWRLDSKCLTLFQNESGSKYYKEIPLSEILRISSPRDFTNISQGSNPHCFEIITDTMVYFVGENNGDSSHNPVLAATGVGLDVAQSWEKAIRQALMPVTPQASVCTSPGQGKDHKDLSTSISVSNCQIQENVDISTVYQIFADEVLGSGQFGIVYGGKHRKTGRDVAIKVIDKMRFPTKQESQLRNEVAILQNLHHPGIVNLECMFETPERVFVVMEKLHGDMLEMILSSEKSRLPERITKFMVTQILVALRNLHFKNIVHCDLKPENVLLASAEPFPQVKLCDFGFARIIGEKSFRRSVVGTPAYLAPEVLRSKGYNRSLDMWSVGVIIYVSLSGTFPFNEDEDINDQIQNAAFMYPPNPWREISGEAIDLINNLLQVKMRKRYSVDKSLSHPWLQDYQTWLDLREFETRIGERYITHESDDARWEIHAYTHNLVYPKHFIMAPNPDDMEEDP
Particulars: at 0.1 µM.

Assay [3] has as its target T2, Serine/threonine-protein kinase D3 (Homo sapiens). Particulars: at 1 µM.
Assay [4] addresses T3, cGMP-dependent protein kinase 1 (Homo sapiens) (UniProt Q13976).
T3 sequence (whole entry): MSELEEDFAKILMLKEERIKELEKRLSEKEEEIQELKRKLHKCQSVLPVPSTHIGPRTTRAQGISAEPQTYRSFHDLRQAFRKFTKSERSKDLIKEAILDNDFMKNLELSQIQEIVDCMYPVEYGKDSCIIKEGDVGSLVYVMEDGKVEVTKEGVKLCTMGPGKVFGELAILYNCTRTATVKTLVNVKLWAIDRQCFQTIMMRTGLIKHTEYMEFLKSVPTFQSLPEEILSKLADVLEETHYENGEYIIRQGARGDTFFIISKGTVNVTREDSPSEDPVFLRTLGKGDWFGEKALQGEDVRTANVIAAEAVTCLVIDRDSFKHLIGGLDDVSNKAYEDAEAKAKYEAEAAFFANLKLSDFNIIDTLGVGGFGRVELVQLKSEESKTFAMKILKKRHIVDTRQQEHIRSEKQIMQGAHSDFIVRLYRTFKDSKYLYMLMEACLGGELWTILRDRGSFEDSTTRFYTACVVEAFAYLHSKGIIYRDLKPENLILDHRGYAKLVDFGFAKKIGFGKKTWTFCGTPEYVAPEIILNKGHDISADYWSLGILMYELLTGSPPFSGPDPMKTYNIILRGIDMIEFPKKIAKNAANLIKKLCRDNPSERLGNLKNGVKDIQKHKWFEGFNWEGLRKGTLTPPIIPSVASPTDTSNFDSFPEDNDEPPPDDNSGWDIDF
Particulars: at 0.1 µM.

Assay [5] has as its target T3, cGMP-dependent protein kinase 1 (Homo sapiens). Conditions: at 1 µM.
The target of assay [6] is T4, cGMP-dependent protein kinase 2 (Homo sapiens) (UniProt Q13237).
T4 sequence (whole entry): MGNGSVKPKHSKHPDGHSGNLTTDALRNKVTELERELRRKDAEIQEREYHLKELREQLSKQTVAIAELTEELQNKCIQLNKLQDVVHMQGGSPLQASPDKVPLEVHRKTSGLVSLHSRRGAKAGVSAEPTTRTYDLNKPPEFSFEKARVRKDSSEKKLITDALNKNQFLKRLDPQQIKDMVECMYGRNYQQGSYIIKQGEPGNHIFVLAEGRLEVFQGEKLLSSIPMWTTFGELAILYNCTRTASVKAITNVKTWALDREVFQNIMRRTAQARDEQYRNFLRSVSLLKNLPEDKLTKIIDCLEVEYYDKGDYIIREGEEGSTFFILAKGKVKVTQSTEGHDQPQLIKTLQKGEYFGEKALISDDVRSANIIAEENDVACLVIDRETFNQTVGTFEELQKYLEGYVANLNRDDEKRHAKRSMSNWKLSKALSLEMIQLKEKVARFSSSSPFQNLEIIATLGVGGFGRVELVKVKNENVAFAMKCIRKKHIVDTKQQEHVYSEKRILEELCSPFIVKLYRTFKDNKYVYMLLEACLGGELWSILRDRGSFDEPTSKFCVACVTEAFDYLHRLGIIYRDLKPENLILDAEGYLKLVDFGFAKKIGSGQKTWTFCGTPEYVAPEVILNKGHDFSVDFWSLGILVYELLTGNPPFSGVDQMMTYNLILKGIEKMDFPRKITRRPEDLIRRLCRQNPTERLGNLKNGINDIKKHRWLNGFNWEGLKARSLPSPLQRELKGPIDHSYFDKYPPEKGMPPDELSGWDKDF
Particulars: at 0.1 µM.

Assay [7] has as its target T4, cGMP-dependent protein kinase 2 (Homo sapiens). Conditions: at 1 µM.
Assay [8] deals with T5, cAMP-dependent protein kinase catalytic subunit PRKX (Homo sapiens) (UniProt P51817).
T5 sequence (whole entry): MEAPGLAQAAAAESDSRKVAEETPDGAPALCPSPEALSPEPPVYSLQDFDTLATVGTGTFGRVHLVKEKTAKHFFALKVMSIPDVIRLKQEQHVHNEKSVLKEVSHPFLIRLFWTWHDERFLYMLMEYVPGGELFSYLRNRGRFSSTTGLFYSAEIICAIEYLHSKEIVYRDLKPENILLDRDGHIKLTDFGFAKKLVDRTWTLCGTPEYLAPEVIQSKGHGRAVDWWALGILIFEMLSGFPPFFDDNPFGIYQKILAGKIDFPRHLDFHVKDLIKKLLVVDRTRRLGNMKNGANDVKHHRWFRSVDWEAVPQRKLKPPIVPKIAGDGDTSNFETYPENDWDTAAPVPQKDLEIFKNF
Conditions: at 0.1 µM.

The target of assay [9] is T5, cAMP-dependent protein kinase catalytic subunit PRKX (Homo sapiens). Conditions: at 1 µM.
For assay [10], the target named is Rho-associated protein kinase 1 (Homo sapiens) (UniProt Q13464). Particulars: at 0.1 µM.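 Also: values are mean percent inhibition of ROCK1.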
Chain of Rho-associated protein kinase 1 (Homo sapiens) (Q13464 2-1354 limits assumed): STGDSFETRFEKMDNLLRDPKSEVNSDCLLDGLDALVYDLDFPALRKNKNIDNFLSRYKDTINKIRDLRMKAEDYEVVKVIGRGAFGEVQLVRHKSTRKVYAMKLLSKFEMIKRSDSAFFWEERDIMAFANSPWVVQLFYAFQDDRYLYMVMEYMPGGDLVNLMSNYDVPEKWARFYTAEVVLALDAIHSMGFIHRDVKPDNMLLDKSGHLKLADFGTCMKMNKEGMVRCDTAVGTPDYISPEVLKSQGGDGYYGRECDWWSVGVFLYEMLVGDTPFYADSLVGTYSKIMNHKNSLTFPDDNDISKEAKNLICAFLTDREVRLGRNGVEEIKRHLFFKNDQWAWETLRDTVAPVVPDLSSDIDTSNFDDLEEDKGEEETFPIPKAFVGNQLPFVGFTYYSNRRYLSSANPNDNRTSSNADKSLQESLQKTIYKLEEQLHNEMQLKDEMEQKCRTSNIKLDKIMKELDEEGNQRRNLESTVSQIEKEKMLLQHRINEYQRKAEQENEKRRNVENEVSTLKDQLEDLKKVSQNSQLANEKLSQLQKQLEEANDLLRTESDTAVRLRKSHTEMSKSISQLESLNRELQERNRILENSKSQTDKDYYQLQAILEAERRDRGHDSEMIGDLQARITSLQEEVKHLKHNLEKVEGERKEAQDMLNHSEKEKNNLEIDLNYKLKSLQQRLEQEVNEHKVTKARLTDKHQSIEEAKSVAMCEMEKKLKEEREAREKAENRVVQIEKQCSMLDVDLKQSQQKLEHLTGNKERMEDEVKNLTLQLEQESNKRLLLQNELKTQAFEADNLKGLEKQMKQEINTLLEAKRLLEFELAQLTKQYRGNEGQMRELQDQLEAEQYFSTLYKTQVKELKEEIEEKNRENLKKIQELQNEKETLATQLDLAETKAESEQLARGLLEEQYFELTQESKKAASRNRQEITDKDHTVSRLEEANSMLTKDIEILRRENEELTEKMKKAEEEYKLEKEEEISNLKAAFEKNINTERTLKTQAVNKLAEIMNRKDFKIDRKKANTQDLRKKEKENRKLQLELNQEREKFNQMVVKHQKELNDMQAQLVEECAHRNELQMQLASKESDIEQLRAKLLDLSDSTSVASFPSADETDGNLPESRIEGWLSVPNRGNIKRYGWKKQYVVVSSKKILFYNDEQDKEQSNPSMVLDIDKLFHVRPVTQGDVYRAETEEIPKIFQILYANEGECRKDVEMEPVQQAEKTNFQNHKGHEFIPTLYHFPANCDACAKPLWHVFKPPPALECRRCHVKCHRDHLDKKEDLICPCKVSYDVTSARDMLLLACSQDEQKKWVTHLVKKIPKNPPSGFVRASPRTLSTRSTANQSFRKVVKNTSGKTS

By inhibition is commonly meant the drop in the measured response relative to a control, in per cent. As to `CCn1c(-c2nonc2N)nc2cnc(Oc3cccc(NC(=O)c4ccc(OCCN5CCOCC5)cc4)c3)cc21`, the inhibition in assay [1] stood at 4.52%; in assay [2], 2.2%; in [3], 2.69%; in assay [4], 60.5%; in [5], 76.6%; in assay [6] it was 27.3%. In addition, the inhibition in assay [7] worked out at 66.3%; in [8], 18.6%; in [9], 63.1%.
`CS(=O)(=O)CCNCc1ccc(-c2ccc3ncnc(Nc4ccc(OCc5ccccc5)c(Cl)c4)c3c2)o1`: the inhibition is -0.61% in assay [1]; -0.81% in assay [2]; -0.48% in assay [3]; 1.06% in assay [4]; 2% in assay [5]; 0.55% in assay [6]. The inhibition stood at 1.26% in assay [7], 0.78% in [8], 0.52% in [9] and 1.32% in assay [10].
Regarding `CNC(=O)c1cncc(/C=C/c2c(Cl)cccc2Cl)c1`, the inhibition in assay [1] was 3.77%; in [2], 1.19%; in [3], 4.45%; in assay [4], 4.02%; in [5] it was 5.23%; in assay [6], 1.23%. In addition, the inhibition in assay [7] was 4.56%; in assay [8] it was 1.86%; in assay [9], 1.79%; in [10], 1.46%.
As for `Cc1ccc(C(=O)NC2CCCCC2)cc1-c1ccc(C(=O)NCC2CC2)cc1`, the inhibition was found to be 2.9% in [1]; 2.25% in assay [2]; 2.53% in [3]; 4.55% in assay [4]; 4.23% in assay [5]; 2.62% in assay [6]. The inhibition stood at 2.94% in [7], 2.1% in [8], 0.91% in assay [9] and 1.64% in [10].
Take `O=C1NC(=O)C(c2cccc(Cl)c2)=C1Nc1ccc(O)c(Cl)c1`: the inhibition turned out to be 3.16% in assay [1]; 0.75% in [2]; 1.47% in [3]; 0.66% in assay [4]; 2.21% in assay [5]; 1.23% in assay [6]. For the same compound, the inhibition in [7] is 5.33%; in assay [8], -0.43%; in assay [9], -1.53%; in assay [10], 0.21%.
In the case of `COc1cc2ncn(-c3cc(O[C@@H](C)c4ccccc4Cl)c(C(N)=O)s3)c2cc1OC`, the inhibition in assay [1] stood at 2.84%; in assay [2], 4.96%; in assay [3], 4.78%; in assay [4], 3.4%; in assay [5], 4.72%; in assay [6], 4.02%. Further, the inhibition in assay [7] was determined as 5.22%; in assay [8], 3.8%; in [9] it was 3.91%; in assay [10], 2.15%.
Turning to `CC1=C(C(=O)Nc2ccc3[nH]ncc3c2)C(c2ccc(F)cc2)NC(=O)N1` (stereo not drawn), the inhibition in assay [1] was determined as 8.48%; in assay [2], 3.46%; in [3], 7.95%; in [4], 4.58%; in assay [5], 20.1%; in assay [6], 1.73%. Moreover, the inhibition in assay [7] was 12.6%; in assay [8], 12.7%; in [9] it was 53.4%.
`NC(=O)c1ccc(-c2nc(-c3ccccn3)c(-c3ccc4c(c3)OCO4)[nH]2)cc1`: the inhibition in assay [1] amounted to 6.06%; in assay [2] it was 2.14%; in assay [3] it was 5.59%; in assay [4] it was 0.18%; in [5], 3.55%; in assay [6], 1.83%. Also, the inhibition came out at 3.18% in assay [7], 1.66% in [8], 2.01% in assay [9] and 0.07% in assay [10].
On to `O=C(Nc1n[nH]c2nc(-c3ccco3)c(Br)cc12)C1CC1`, for which the inhibition in assay [1] is 5.03%; in assay [2] it was 3.1%; in assay [3], 4.81%; in assay [4], 2.39%; in assay [5] it was 3.36%; in assay [6], 1.15%. For the same compound, the inhibition in assay [7] was 1.85%; in assay [8], 1.8%; in assay [9] it was -0.27%; in assay [10] it was 0.16%.
